# Reference: PubChem BioAssay AID1159580 (chemical genetic matrix, 2015)
# In all, about 5,500 compounds went through this assay and about 2,000 (36%) were called active. Not shown: some 18% with an inconclusive outcome. Some of the results follow. Values without a mark were called inactive. No stated cut-off is given here; in the data, active means normalized growth mostly below about 0.91 (no sharp cut-off); inconclusive means no clear call, values can overlap the other calls; inactive means mostly above about 0.92.
# Experiment: chemical genetic growth profiling, strain panel (AID 1159580);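 further: tested at 20 µM; growth read once vehicle control cultures reached saturation at 30 °C; 1 = growth at the plate median or of vehicle wells; lower values mean less growth of the strain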
# Conditions: growth OD
smiles,measurement,setting,value
CO[C@]12C[C@@H](COC(=O)c3cncc(Br)c3)CN(C)[C@@H]1Cc1cn(C)c3cccc2c13,normalized growth,"S. cerevisiae deletion strains, locus YJR075W, strain HOC1, active compounds read low",0.994
same,normalized growth,"S. cerevisiae deletion strains, locus YKL009W, strain mrt4, active compounds read low",0.968
same,normalized growth,"S. cerevisiae deletion strains, locus YKL068W, active compounds read low",0.997
same,normalized growth,"S. cerevisiae deletion strains, locus YKL085W, strain MDH1 (second series), active compounds read low",0.995
same,normalized growth,"S. cerevisiae deletion strains, locus YKL085W, strain MDH1, active compounds read low",0.995
same,normalized growth,"S. cerevisiae deletion strains, locus YKL160W, strain elf1, active compounds read low",0.984
same,normalized growth,"S. cerevisiae deletion strains, locus YKL190W, strain CNB1, active compounds read low",0.999
same,normalized growth,"S. cerevisiae deletion strains, locus YKR001C, strain vps1, active compounds read low",1.02
same,normalized growth,"S. cerevisiae deletion strains, locus YKR026C, strain gcn3, active compounds read low",1.03
same,normalized growth,"S. cerevisiae deletion strains, locus YKR091W, strain srl3, active compounds read low",0.981
same,normalized growth,"S. cerevisiae deletion strains, locus YLL001W, strain dnm1, active compounds read low",0.965
same,normalized growth,"S. cerevisiae deletion strains, locus YLL026W, active compounds read low",0.989
same,normalized growth,"S. cerevisiae deletion strains, locus YLL041C, strain sdh2, active compounds read low",0.998
same,normalized growth,"S. cerevisiae deletion strains, locus YLR027C, strain aat2, active compounds read low",0.964
same,normalized growth,"S. cerevisiae deletion strains, locus YLR039C, strain RIC1, active compounds read low",1.34 [resistant] (active)
same,normalized growth,"S. cerevisiae deletion strains, locus YLR058C, strain SHM2, active compounds read low",1
same,normalized growth,"S. cerevisiae deletion strains, locus YLR102C, strain apc9, active compounds read low",1.01
same,normalized growth,"S. cerevisiae deletion strains, locus YLR113W, strain HOG1, active compounds read low",0.954
same,normalized growth,"S. cerevisiae deletion strains, locus YLR221C, strain rsa3, active compounds read low",0.973
same,normalized growth,"S. cerevisiae deletion strains, locus YLR258W, strain gsy2, active compounds read low",0.997
same,normalized growth,"S. cerevisiae deletion strains, locus YLR262C, strain YPT6 (second series), active compounds read low",1.07
same,normalized growth,"S. cerevisiae deletion strains, locus YLR262C, strain YPT6, active compounds read low",1.45 [resistant] (active)
same,normalized growth,"S. cerevisiae deletion strains, locus YLR268W, strain sec22, active compounds read low",1.01
same,normalized growth,"S. cerevisiae deletion strains, locus YLR320W, strain mms22, active compounds read low",0.983
same,normalized growth,"S. cerevisiae deletion strains, locus YLR330W, strain CHS5, active compounds read low",1.01
same,normalized growth,"S. cerevisiae deletion strains, locus YLR342W, strain FKS1 (second series), active compounds read low",0.968
same,normalized growth,"S. cerevisiae deletion strains, locus YLR342W, strain FKS1, active compounds read low",0.975
same,normalized growth,"S. cerevisiae deletion strains, locus YLR357W, strain rsc2, active compounds read low",0.969
same,normalized growth,"S. cerevisiae deletion strains, locus YLR370C, strain arc18, active compounds read low",0.985
same,normalized growth,"S. cerevisiae deletion strains, locus YLR371W, strain rom2, active compounds read low",1.01
same,normalized growth,"S. cerevisiae deletion strains, locus YLR384C, strain iki3, active compounds read low",0.991
same,normalized growth,"S. cerevisiae deletion strains, locus YLR418C, strain cdc73, active compounds read low",1.03
same,normalized growth,"S. cerevisiae deletion strains, locus YML016C, strain PPZ1, active compounds read low",1.01
same,normalized growth,"S. cerevisiae deletion strains, locus YML032C, strain rad52, active compounds read low",1.01
same,normalized growth,"S. cerevisiae deletion strains, locus YML120C, strain ndi1, active compounds read low",0.993
same,normalized growth,"S. cerevisiae deletion strains, locus YML124C, strain tub3, active compounds read low",1.01
same,normalized growth,"S. cerevisiae deletion strains, locus YMR058W, strain fet3, active compounds read low",0.992
same,normalized growth,"S. cerevisiae deletion strains, locus YMR078C, strain ctf18, active compounds read low",1
same,normalized growth,"S. cerevisiae deletion strains, locus YMR125W, strain sto1, active compounds read low",0.977
same,normalized growth,"S. cerevisiae deletion strains, locus YMR129W, active compounds read low",0.977
same,normalized growth,"S. cerevisiae deletion strains, locus YMR205C, strain PFK2, active compounds read low",0.977
same,normalized growth,"S. cerevisiae deletion strains, locus YMR223W, strain ubp8, active compounds read low",0.984
same,normalized growth,"S. cerevisiae deletion strains, locus YMR231W, strain pep5, active compounds read low",0.997
same,normalized growth,"S. cerevisiae deletion strains, locus YMR263W, strain SAP30, active compounds read low",0.997
same,normalized growth,"S. cerevisiae deletion strains, locus YMR307W, strain GAS1, active compounds read low",1.08
same,normalized growth,"S. cerevisiae deletion strains, locus YNL067W, strain RPL9B, active compounds read low",0.985
same,normalized growth,"S. cerevisiae deletion strains, locus YNL071W, strain lat1, active compounds read low",0.944
same,normalized growth,"S. cerevisiae deletion strains, locus YNL128W, strain TEP1, active compounds read low",1.01
same,normalized growth,"S. cerevisiae deletion strains, locus YNL153C, strain GIM3, active compounds read low",0.99
same,normalized growth,"S. cerevisiae deletion strains, locus YNL183C, strain NPR1, active compounds read low",0.912
same,normalized growth,"S. cerevisiae deletion strains, locus YNL209W, strain ssb2, active compounds read low",0.996
same,normalized growth,"S. cerevisiae deletion strains, locus YNL233W, strain BNI4, active compounds read low",0.997
same,normalized growth,"S. cerevisiae deletion strains, locus YNL248C, strain rpa49, active compounds read low",0.934
same,normalized growth,"S. cerevisiae deletion strains, locus YNL250W, strain rad50, active compounds read low",1
same,normalized growth,"S. cerevisiae deletion strains, locus YNL271C, strain bni1, active compounds read low",1.01
same,normalized growth,"S. cerevisiae deletion strains, locus YNL298W, strain CLA4, active compounds read low",1.01
same,normalized growth,"S. cerevisiae deletion strains, locus YNL307C, strain MCK1, active compounds read low",0.975
same,normalized growth,"S. cerevisiae deletion strains, locus YNL322C, strain KRE1 (second series), active compounds read low",0.985
same,normalized growth,"S. cerevisiae deletion strains, locus YNL322C, strain KRE1, active compounds read low",1
same,normalized growth,"S. cerevisiae deletion strains, locus YNR049C, strain mso1, active compounds read low",0.993
same,normalized growth,"S. cerevisiae deletion strains, locus YNR052C, strain pop2, active compounds read low",1
same,normalized growth,"S. cerevisiae deletion strains, locus YOL006C, strain TOP1, active compounds read low",1.06
same,normalized growth,"S. cerevisiae deletion strains, locus YOL012C, strain htz1",1.03
same,normalized growth,"S. cerevisiae deletion strains, locus YOL147C, strain pex11, active compounds read low",1.01
same,normalized growth,"S. cerevisiae deletion strains, locus YOR001W, strain rrp6, active compounds read low",0.972
same,normalized growth,"S. cerevisiae deletion strains, locus YOR061W, strain CKA2, active compounds read low",1
same,normalized growth,"S. cerevisiae deletion strains, locus YOR069W, strain VPS5, active compounds read low",1
same,normalized growth,"S. cerevisiae deletion strains, locus YOR070C, strain gyp1, active compounds read low",0.994
same,normalized growth,"S. cerevisiae deletion strains, locus YOR080W, strain dia2, active compounds read low",0.983
same,normalized growth,"S. cerevisiae deletion strains, locus YOR083W, strain WHI5, active compounds read low",0.978
same,normalized growth,"S. cerevisiae deletion strains, locus YOR106W, strain vam3, active compounds read low",0.968
same,normalized growth,"S. cerevisiae deletion strains, locus YOR136W, strain idh2, active compounds read low",0.992
same,normalized growth,"S. cerevisiae deletion strains, locus YOR144C, strain elg1, active compounds read low",1.01
same,normalized growth,"S. cerevisiae deletion strains, locus YOR184W, strain ser1, active compounds read low",0.988
same,normalized growth,"S. cerevisiae deletion strains, locus YOR231W, strain MKK1, active compounds read low",0.983
same,normalized growth,"S. cerevisiae deletion strains, locus YOR265W, strain rbl2, active compounds read low",0.987
same,normalized growth,"S. cerevisiae deletion strains, locus YOR270C, strain vph1, active compounds read low",1.01
same,normalized growth,"S. cerevisiae deletion strains, locus YOR290C, strain snf2, active compounds read low",0.982
same,normalized growth,"S. cerevisiae deletion strains, locus YOR316C, strain cot1, active compounds read low",1
same,normalized growth,"S. cerevisiae deletion strains, locus YPL051W, strain arl3, active compounds read low",0.97
same,normalized growth,"S. cerevisiae deletion strains, locus YPL055C, strain LGE1, active compounds read low",0.977
same,normalized growth,"S. cerevisiae deletion strains, locus YPL078C, strain atp4, active compounds read low",0.975
same,normalized growth,"S. cerevisiae deletion strains, locus YPL106C, strain sse1, active compounds read low",1.01
same,normalized growth,"S. cerevisiae deletion strains, locus YPL240C, strain hsp82, active compounds read low",1.02
same,normalized growth,"S. cerevisiae deletion strains, locus YPL241C, strain CIN2, active compounds read low",0.999
same,normalized growth,"S. cerevisiae deletion strains, locus YPL256C, strain CLN2, active compounds read low",0.972
same,normalized growth,"S. cerevisiae deletion strains, locus YPR119W, strain clb2, active compounds read low",1.01
same,normalized growth,"S. cerevisiae deletion strains, locus YPR141C, strain kar3, active compounds read low",1.01
same,normalized growth,"S. cerevisiae deletion strains, locus YPR163C, strain tif3, active compounds read low",1.02
same,normalized growth,"S. cerevisiae deletion strains, locus YPR167C, strain met16, active compounds read low",1.01
same,normalized growth,"S. cerevisiae deletion strains, strain wtn01, active compounds read low",1.02
same,normalized growth,"S. cerevisiae strains, strain wild type, active compounds read low",0.993
